Legend:
Test in all cases: log2 ratio of Biotin-Ahx-Ub-VS probe labelling (fragment/DMSO); higher = less target engagement (more negative = stronger competition), active = hit call of the paper (q ≤ 0.05, log2 ratio ≤ -1)
Conditions in all cases: compound concentration: 200 uM; treatment time: 3 h
[1] = target: T1, USP19 (UniProt O94966)
T1 sequence (whole entry): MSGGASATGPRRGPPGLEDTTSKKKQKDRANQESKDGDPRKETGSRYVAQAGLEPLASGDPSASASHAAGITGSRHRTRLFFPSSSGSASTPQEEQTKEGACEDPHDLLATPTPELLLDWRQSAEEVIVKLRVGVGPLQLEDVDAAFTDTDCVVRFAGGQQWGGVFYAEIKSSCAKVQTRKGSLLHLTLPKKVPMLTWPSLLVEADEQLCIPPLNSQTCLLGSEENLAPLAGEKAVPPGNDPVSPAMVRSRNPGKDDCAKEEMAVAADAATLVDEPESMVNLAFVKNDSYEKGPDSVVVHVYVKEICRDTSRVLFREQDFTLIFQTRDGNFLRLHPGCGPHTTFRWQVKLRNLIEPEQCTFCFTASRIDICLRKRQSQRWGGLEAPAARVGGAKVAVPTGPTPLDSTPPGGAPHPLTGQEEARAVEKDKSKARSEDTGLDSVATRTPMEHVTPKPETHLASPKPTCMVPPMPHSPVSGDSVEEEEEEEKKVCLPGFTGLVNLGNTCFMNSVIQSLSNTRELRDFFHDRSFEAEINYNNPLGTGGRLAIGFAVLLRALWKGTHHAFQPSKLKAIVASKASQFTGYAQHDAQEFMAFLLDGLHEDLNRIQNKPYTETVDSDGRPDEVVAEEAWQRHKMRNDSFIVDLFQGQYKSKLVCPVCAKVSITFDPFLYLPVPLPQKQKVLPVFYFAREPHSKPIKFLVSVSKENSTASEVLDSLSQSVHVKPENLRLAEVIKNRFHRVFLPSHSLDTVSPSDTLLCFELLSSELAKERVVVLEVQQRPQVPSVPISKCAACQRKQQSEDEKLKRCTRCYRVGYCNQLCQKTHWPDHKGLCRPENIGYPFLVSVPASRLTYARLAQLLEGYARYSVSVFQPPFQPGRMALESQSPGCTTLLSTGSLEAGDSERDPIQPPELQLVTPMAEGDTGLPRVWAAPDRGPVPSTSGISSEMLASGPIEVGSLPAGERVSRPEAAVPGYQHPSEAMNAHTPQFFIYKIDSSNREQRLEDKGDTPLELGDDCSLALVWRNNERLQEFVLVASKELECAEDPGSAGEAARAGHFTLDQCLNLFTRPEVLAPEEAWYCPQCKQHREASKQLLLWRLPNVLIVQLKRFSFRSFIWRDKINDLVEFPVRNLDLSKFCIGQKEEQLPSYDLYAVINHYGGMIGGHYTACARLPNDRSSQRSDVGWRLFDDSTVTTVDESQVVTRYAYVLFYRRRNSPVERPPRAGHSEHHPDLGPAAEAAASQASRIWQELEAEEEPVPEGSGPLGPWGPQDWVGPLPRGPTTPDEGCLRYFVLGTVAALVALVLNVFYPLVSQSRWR
Method in brief: (§1)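 Average log2 ratios of fragment over vehicle were obtained by unpaired t-test from global-median-normalised Spectronaut label-free quantities. Proteins with ≥2 unique peptides were included. HEK293T lysate (495 µg per sample) was treated in triplicate with fragment at 200 µM or vehicle for 3 h, then with Biotin-Ahx-Ub-VS at 0.5 µM final for 1 h, and labelled DUBs were NeutrAvidin-enriched and run by diaPASEF LC-MS/MS.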

[2] = target: USP24 (UniProt Q9UPU5)
USP24, sequence (Q9UPU5 whole entry): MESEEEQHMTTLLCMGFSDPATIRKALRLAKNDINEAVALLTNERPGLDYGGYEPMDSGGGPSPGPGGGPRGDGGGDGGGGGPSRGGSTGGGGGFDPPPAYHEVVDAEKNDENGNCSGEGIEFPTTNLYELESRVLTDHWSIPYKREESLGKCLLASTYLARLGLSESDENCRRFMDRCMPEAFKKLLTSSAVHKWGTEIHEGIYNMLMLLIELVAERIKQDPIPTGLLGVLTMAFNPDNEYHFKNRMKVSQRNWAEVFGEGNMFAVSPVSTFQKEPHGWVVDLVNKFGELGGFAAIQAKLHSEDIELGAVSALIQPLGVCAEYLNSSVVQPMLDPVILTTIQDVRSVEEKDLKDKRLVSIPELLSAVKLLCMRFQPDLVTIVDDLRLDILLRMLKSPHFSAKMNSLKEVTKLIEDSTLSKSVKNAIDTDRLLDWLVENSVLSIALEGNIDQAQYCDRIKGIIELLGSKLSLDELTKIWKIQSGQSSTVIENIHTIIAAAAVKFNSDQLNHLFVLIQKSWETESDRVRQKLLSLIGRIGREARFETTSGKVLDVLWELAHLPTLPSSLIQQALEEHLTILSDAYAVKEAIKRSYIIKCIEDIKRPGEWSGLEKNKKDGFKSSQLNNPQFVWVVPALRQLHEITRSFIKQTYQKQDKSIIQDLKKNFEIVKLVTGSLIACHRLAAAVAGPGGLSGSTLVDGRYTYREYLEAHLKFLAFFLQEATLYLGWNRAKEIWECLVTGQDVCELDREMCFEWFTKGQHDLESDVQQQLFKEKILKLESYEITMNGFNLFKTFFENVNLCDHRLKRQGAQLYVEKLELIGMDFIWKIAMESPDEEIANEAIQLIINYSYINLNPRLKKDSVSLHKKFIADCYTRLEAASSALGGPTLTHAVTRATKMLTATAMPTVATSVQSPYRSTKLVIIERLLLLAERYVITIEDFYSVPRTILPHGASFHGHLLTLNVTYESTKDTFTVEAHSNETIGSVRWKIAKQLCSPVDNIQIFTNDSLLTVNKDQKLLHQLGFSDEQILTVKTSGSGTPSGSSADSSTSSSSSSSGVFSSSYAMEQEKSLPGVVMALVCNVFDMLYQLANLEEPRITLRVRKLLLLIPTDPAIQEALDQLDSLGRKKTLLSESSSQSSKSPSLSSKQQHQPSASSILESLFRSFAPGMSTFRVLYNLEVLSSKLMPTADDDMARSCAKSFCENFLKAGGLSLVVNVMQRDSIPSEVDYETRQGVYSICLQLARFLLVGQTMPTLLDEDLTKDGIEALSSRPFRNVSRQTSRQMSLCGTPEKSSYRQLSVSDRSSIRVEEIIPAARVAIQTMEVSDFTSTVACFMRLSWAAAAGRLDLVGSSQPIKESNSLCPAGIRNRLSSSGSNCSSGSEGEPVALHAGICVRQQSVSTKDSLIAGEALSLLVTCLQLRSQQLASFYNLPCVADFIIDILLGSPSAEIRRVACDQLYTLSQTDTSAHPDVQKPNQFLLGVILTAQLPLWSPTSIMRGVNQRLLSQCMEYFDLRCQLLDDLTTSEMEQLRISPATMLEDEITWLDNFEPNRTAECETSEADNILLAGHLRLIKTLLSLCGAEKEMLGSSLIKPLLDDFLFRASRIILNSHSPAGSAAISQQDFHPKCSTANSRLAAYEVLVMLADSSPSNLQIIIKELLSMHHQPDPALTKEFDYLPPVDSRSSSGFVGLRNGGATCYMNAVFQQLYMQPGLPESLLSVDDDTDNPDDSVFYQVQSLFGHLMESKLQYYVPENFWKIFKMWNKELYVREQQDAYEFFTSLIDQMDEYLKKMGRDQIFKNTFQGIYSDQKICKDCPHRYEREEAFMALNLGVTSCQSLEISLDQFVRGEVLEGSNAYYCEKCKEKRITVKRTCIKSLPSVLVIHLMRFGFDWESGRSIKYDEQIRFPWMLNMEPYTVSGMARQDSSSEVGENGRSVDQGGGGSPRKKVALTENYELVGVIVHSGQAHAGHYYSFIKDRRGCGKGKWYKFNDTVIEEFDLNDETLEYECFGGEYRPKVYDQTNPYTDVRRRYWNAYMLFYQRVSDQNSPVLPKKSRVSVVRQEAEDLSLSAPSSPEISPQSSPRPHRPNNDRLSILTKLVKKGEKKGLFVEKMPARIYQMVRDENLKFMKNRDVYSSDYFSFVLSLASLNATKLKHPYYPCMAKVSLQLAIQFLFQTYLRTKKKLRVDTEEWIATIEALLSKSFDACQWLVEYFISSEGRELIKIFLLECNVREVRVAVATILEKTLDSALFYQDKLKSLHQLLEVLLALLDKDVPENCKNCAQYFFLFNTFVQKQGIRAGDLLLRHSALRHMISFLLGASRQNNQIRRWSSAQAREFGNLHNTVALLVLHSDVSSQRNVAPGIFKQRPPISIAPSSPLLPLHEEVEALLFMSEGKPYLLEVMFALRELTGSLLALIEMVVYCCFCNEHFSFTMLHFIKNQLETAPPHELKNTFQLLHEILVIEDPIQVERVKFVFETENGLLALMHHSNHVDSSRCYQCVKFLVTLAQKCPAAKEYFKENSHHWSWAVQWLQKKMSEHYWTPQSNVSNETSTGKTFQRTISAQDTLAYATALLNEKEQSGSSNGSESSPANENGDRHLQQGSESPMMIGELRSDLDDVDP
Method in brief: as §1

[3] = target: T2, USP25 (UniProt Q9UHP3)
T2 sequence (whole entry): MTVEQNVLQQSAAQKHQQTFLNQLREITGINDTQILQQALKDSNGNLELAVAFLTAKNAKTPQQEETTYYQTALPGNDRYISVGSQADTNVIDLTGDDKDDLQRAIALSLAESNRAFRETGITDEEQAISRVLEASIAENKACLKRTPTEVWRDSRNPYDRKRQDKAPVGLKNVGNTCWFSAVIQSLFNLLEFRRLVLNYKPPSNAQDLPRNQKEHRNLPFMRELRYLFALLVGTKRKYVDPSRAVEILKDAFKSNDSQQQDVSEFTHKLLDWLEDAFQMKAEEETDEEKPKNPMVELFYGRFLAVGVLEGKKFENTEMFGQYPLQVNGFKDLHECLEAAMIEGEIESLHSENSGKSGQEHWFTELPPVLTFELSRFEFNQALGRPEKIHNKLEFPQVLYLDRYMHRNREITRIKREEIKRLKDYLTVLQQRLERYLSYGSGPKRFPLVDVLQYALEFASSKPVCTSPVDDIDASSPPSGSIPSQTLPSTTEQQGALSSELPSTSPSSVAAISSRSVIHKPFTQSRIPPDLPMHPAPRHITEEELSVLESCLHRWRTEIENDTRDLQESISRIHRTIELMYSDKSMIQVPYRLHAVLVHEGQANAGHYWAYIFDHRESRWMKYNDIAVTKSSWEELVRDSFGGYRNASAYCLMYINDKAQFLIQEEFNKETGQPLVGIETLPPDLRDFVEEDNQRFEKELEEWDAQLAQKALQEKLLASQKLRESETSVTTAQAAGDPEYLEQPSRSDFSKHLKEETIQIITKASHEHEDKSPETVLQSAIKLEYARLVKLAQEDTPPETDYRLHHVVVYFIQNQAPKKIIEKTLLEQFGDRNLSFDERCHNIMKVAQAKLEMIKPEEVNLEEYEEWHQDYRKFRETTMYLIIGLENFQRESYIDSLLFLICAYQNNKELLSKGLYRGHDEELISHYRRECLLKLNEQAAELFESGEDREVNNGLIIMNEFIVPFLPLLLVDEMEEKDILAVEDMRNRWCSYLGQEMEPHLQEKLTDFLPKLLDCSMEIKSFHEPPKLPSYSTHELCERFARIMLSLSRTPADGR
Method in brief: as §1

[4] = target: T3, USP28 (UniProt Q96RU2)
T3 sequence (whole entry): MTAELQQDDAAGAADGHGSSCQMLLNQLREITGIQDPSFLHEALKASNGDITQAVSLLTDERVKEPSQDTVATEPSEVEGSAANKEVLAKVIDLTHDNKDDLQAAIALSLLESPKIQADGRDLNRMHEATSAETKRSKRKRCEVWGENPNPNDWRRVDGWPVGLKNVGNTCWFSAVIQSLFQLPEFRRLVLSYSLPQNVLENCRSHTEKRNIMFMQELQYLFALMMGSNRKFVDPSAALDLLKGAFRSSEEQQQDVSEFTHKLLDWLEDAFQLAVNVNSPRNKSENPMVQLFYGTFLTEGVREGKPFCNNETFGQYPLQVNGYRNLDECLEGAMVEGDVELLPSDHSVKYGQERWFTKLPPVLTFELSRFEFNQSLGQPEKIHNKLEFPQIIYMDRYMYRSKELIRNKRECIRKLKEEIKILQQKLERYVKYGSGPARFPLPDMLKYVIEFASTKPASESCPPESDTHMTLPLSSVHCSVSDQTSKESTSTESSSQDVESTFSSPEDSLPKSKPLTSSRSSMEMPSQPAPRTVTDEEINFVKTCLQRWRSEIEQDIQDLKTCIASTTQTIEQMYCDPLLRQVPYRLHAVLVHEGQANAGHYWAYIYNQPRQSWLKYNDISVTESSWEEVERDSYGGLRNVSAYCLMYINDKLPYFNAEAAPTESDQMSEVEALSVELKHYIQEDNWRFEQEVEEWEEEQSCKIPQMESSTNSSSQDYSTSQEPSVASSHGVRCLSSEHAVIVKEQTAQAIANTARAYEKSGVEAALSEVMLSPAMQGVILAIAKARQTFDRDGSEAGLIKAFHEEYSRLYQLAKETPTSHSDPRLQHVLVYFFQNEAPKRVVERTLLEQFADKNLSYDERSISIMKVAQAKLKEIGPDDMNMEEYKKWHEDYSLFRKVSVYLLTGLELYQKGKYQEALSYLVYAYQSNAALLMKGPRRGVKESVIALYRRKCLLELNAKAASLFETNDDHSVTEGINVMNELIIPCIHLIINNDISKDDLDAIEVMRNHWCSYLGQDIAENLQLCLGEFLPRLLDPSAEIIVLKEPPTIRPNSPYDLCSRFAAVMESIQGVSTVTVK
Method in brief: as §1

Measured: log2 ratio of Biotin-Ahx-Ub-VS probe labelling

Cl.O=C(CCl)NCCc1ncc(F)cc1F
inactive: [1] -0.108 | [2] -0.335 | [3] -0.361 | [4] -0.502

Source: the supplement of paper PMC11732987, “Enantioselective OTUD7B fragment discovery through chemoproteomics screening and high-throughput optimisation” (Communications Chemistry, 2025)
